Counter-ions that a name gives are not always drawn.
How the values were obtained:
Settings in all cases: incubation time: 27 h, anaerobic, 37 °C;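 for the amine columns active = adjusted P below 0.05 in both replicates with a change the same way and a mean fold change under 0.8 or over 1.25; inactive = the rest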
[1] = tested on: Clostridium sporogenes DSM 1664; assay: growth (OD595) fold change vs plate DMSO controls (fold change (ratio)); higher = more growth
Method in brief: (§1)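 Growth is the fold change relative to the median of plate DMSO controls. Readings came from anaerobic mGAM cultures in 96-well plates grown for 27 h at 37 °C and read at 595 nm. They were blank-subtracted, corrected for compound background with 20 µM compound solutions in water, and converted to OD with a calibration factor of 5. Values are means of 2 biological replicates, and fold changes above 1.5 were set to NA.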

Escherichia coli IAI1 [2] = assay: as above
Method in brief: as §1

[3] = tested on: Klebsiella aerogenes DSM 30053; assay: as above
Method in brief: as §1

[4] = tested on: Ruminococcus gnavus DSM 108212; assay: as above
Method in brief: as §1

[5] = tested on: Klebsiella aerogenes DSM 30053; assay: fold change of Histamine concentration vs plate DMSO controls (fold change (ratio)); higher = more amine produced, active = hit call of the paper (significant change in both replicates, either direction)
Method in brief: (§2)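 In 80 µL wells, cultures of four gut bacterial strains in mGAM started at OD 0.1 before a 1:1 dilution and grew anaerobically at 37 °C for 27 h. Compounds were added to 20 µM final, except sweeteners at 50 µM final. After extraction of whole cultures with cold acetonitrile/methanol plus 0.1% formic acid and centrifugation, amines were measured by LC–triple-quadrupole MS in dynamic MRM mode against external calibration curves, with within-batch drift correction. Values give fold change over DMSO controls on the same plate, averaged across 2 biological replicates.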

[6] = tested on: Clostridium sporogenes DSM 1664; assay: fold change of Tryptamine concentration vs plate DMSO controls (fold change (ratio)); higher = more amine produced, active = hit call of the paper (significant change in both replicates, either direction)
Method in brief: as §2

[7] = tested on: Ruminococcus gnavus DSM 108212; assay: as above
Method in brief: as §2

Escherichia coli IAI1 [8] = assay: fold change of Putrescine concentration vs plate DMSO controls (fold change (ratio)); higher = more amine produced, active = hit call of the paper (significant change in both replicates, either direction)
Method in brief: as §2

[9] = tested on: Klebsiella aerogenes DSM 30053; assay: as above
Method in brief: as §2

Escherichia coli IAI1 [10] = assay: fold change of Cadaverine concentration vs plate DMSO controls (fold change (ratio)); higher = more amine produced, active = hit call of the paper (significant change in both replicates, either direction)
Method in brief: as §2

[11] = tested on: Klebsiella aerogenes DSM 30053; assay: as above
Method in brief: as §2

[12] = tested on: Ruminococcus gnavus DSM 108212; assay: fold change of 2-Phenylethylamine concentration vs plate DMSO controls (fold change (ratio)); higher = more amine produced, active = hit call of the paper (significant change in both replicates, either direction)
Method in brief: as §2

Compound	growth [1]	growth (Escherichia coli IAI1 [2])	growth [3]	growth [4]	fold change of Histamine concentration [5]	fold change of Tryptamine concentration [6]	fold change of Tryptamine concentration [7]	fold change of Putrescine concentration (Escherichia coli IAI1 [8])	fold change of Putrescine concentration [9]	fold change of Cadaverine concentration (Escherichia coli IAI1 [10])	fold change of Cadaverine concentration [11]	fold change of 2-Phenylethylamine concentration [12]
Cc1ccsc1/C=C/C1=NCCCN1C [Morantel tartrate] (20 µM)	1.2	1.07	1.08	1.08	0.92 (inactive)	0.936 (inactive)	0.918 (inactive)	1.01 (inactive)	1 (inactive)	1.03 (inactive)	1.01 (inactive)	0.957 (inactive)
CCOC(=O)[C@H](CCc1ccccc1)N[C@@H](C)C(=O)N1[C@H](C(=O)O)C[C@@H]2CCC[C@@H]21 [Ramipril] (20 µM)	1.06	0.984	1.13	1.19	0.948 (inactive)	0.963 (inactive)	0.966 (inactive)	0.999 (inactive)	1.05 (inactive)	0.964 (inactive)	1.05 (inactive)	0.911 (inactive)
CC(C)[C@H](N)C(=O)OCCOCn1cnc2c(=O)nc(N)[nH]c21 [Valacyclovir hydrochloride] (20 µM)	1.06	0.958	0.98	0.538	1.09 (inactive)	0.989 (inactive)	1.02 (inactive)	0.954 (inactive)	1.03 (inactive)	0.987 (inactive)	0.999 (inactive)	0.997 (inactive)
COc1ccc([C@@H]2CC(=O)c3c(O)cc(O[C@@H]4O[C@H](CO[C@@H]5O[C@@H](C)[C@H](O)[C@@H](O)[C@H]5O)[C@@H](O)[C@H](O)[C@H]4O)cc3O2)cc1O [Hesperidin] (20 µM)	1.12	1.05	1.06	0.984	0.921 (inactive)	1.26 (active)	1.01 (inactive)	1.01 (inactive)	0.934 (inactive)	0.986 (inactive)	1.02 (inactive)	0.982 (inactive)
CCN1CCC[C@H]1CNC(=O)c1c(O)c(Cl)cc(Cl)c1OC [Raclopride] (20 µM)	1.03	1.25	0.996	0.999	0.961 (inactive)	1.06 (inactive)	1 (inactive)	1.19 (inactive)	0.97 (inactive)	0.944 (inactive)	0.983 (inactive)	0.991 (inactive)
COc1ccc2[nH]c([S+]([O-])Cc3ncc(C)c(OC)c3C)nc2c1 (stereo not given) [Omeprazole] (20 µM)	1.05	0.96	1.01	1.2	0.936 (inactive)	1.02 (inactive)	1.01 (inactive)	0.97 (inactive)	1.01 (inactive)	1 (inactive)	1 (inactive)	1.02 (inactive)
CC(=O)OC(C)C[N+](C)(C)C (stereo not given) [Methacholine chloride] (20 µM)	0.962	1.02	0.965	0.97	0.992 (inactive)	1.01 (inactive)	1.06 (inactive)	1.09 (inactive)	1 (inactive)	0.985 (inactive)	0.989 (inactive)	1.08 (inactive)
O=C1NCCN1c1ncc([N+](=O)[O-])s1 [Niridazole] (20 µM)	0.0129	1.09	0.756	0.0406	1.11 (inactive)	0.0363 (active)	0.0455 (active)	1.44 (inactive)	1.03 (inactive)	1.97 (active)	1.02 (inactive)	0.0533 (active)
O=C(O)c1ccccc1OP(=O)(O)O [Fosfosal] (20 µM)	0.91	1.01	1.01	1.17	0.997 (inactive)	1.05 (inactive)	1.03 (inactive)	0.942 (inactive)	1 (inactive)	0.995 (inactive)	0.995 (inactive)	1.04 (inactive)
NC(=O)Cc1cccc(C(=O)c2ccccc2)c1N [Nepafenac] (20 µM)	1.01	1.03	1.06	1.09	0.929 (inactive)	1.04 (inactive)	1.06 (inactive)	0.989 (inactive)	0.993 (inactive)	0.962 (inactive)	1.04 (inactive)	1.11 (inactive)
O=C(O)c1cc(=O)c2ccccc2o1 [Chromocarb] (20 µM)	0.945	0.984	0.99	0.957	1.02 (inactive)	1.01 (inactive)	0.989 (inactive)	1.01 (inactive)	0.998 (inactive)	0.983 (inactive)	0.979 (inactive)	0.974 (inactive)
CCCCC1=NC2(CCCC2)C(=O)N1Cc1ccc(-c2ccccc2-c2nnn[nH]2)cc1 [Irbesartan] (20 µM)	1.11	1.03	1.01	1.21	1.05 (inactive)	0.968 (inactive)	0.947 (inactive)	1.02 (inactive)	1.01 (inactive)	1.01 (inactive)	0.995 (inactive)	0.929 (inactive)
OC(CCN1CCCCC1)(c1ccccc1)c1ccccc1 [Pridinol methanesulfonate salt] (20 µM)	1.18	0.97	0.996	1.02	1.05 (inactive)	1.03 (inactive)	1.05 (inactive)	1.21 (inactive)	0.996 (inactive)	0.368 (active)	0.997 (inactive)	1.04 (inactive)
O=C(CO)[C@@H](O)[C@@H](O)[C@H](O)CO [D-Tagatose] (50 µM)	0.957	1.01	1.03	0.984	0.943 (inactive)	0.991 (inactive)	0.995 (inactive)	1.03 (inactive)	1.02 (inactive)	1.07 (inactive)	1.03 (inactive)	0.992 (inactive)
Nc1nc2n[nH]nc2c(=O)[nH]1 [Azaguanine-8] (20 µM)	0.886	1.05	1.01	0.846	1.04 (inactive)	0.988 (inactive)	0.924 (inactive)	1.01 (inactive)	0.968 (inactive)	1.01 (inactive)	1.03 (inactive)	0.882 (inactive)
O=C(CCCN1CCN(c2ccccn2)CC1)c1ccc(F)cc1 [Azaperone] (20 µM)	1.12	1.24	0.974	1.12	1.01 (inactive)	1.14 (inactive)	0.963 (inactive)	1.31 (inactive)	0.987 (inactive)	0.84 (inactive)	1.01 (inactive)	0.998 (inactive)
CN(C)CC/C=C1/c2ccccc2Sc2ccc(Cl)cc21 [Chlorprothixene hydrochloride] (20 µM)	1.03	0.991	1.01	0.904	0.956 (inactive)	0.997 (inactive)	0.87 (inactive)	0.959 (inactive)	0.996 (inactive)	1.03 (inactive)	1.02 (inactive)	0.942 (inactive)
CCn1cc(C(=O)O)c(=O)c2ccc(C)nc21 [Nalidixic acid sodium salt] (20 µM)	1.09	0.265	0.814	1.13	1.43 (inactive)	0.991 (inactive)	1.02 (inactive)	0.671 (inactive)	1.05 (inactive)	1.69 (inactive)	0.966 (inactive)	1.07 (inactive)
CCc1cc(Cl)c(OC)c(C(=O)NC[C@@H]2CCCN2CC)c1O [(S,-) Eticlopride hydrochloride] (20 µM)	0.973	0.985	1.02	0.979	1.04 (inactive)	0.99 (inactive)	0.88 (inactive)	0.975 (inactive)	1.02 (inactive)	1.01 (inactive)	0.985 (inactive)	0.939 (inactive)
Oc1c(Br)cc(Br)c2cccnc12 [Broxyquinoline] (20 µM)	0.98	0.92	0.951	0.643	1.09 (inactive)	0.919 (inactive)	0.562 (active)	1.03 (inactive)	1.02 (inactive)	1.2 (inactive)	0.968 (inactive)	0.6 (inactive)
CS(=O)(=O)CCNCc1ccc(-c2ccc3ncnc(Nc4ccc(OCc5cccc(F)c5)c(Cl)c4)c3c2)o1 [Lapatinib] (20 µM)	1.05	1.05	1.02	1.01	1.03 (inactive)	0.977 (inactive)	1.03 (inactive)	0.977 (inactive)	1.02 (inactive)	1.04 (inactive)	1.01 (inactive)	0.999 (inactive)
CCOc1cc(CC(=O)N[C@@H](CC(C)C)c2ccccc2N2CCCCC2)ccc1C(=O)O [Repaglinide] (20 µM)	1.11	1.2	0.993	0.81	0.982 (inactive)	1.18 (inactive)	1.09 (inactive)	1.14 (inactive)	0.966 (inactive)	1.01 (inactive)	1.03 (inactive)	1.13 (inactive)
O=C1c2c(O)cccc2Cc2cccc(O)c21 [Anthralin] (20 µM)	1.07	0.981	1.03	0.95	1.05 (inactive)	1.1 (inactive)	0.996 (inactive)	1.02 (inactive)	1.01 (inactive)	0.992 (inactive)	0.999 (inactive)	0.91 (inactive)
CC1CCc2c(N3CCC(O)CC3)c(F)cc3c(=O)c(C(=O)O)cn1c23 (stereo not given) [Nadifloxacin] (20 µM)	0.00717	0.0576	0.316	0.383	0.5 (active)	0.0474 (active)	0.271 (active)	0.763 (inactive)	1.16 (inactive)	0.267 (active)	0.982 (inactive)	0.362 (active)
CC(C)OC(=O)C(C(=O)OC(C)C)=C1SC=CS1 [Malotilate] (20 µM)	1.09	1.07	1.08	1.16	0.94 (inactive)	0.958 (inactive)	0.956 (inactive)	1.07 (inactive)	1.04 (inactive)	0.949 (inactive)	1.02 (inactive)	0.88 (inactive)
